65 compounds from PubChem BioAssay AID488857 (Sanford-Burnham Center for Chemical Genomics, 2010) can be followed below.

Each structure is given as a SMILES string. Hit rate of the full screen: of about 1,400 compounds, about 560 (40%) were called active. The set was probably picked from earlier hits. Some of the results follow. Unmarked numbers belong to inactive results.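 The calls were made as follows: active = mean inhibition over duplicate tests at 10 µM above 50%; inactive = the rest.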

This assay can be described thus: ASC/caspase-1 reporter retest in S. cerevisiae at one dose, specificity check for NALP1 project (AID 488857). The conditions noted are these: S. cerevisiae ASC/Caspase-1, beta-galactosidase luminescence, 24 h; at 10 µM; active compounds read high.
In the case of `CCOc1c(Cl)cc(CNCC(C)C)cc1OC`, the inhibition (as a rule, the relative decrease from the control value, in per cent) is 50% (active).

With `COCc1cc(=O)[nH]c(/N=C(\N)Nc2cccc(C)c2)n1`, the inhibition is 25.1%.

Take `COc1ccccc1C/C(N)=N/OC(=O)c1cccc([N+](=O)[O-])c1C`: the inhibition is 41.5%.

Turning to `COc1ccccc1N1CCN(CCCCOc2cccc3ccccc23)CC1`, the inhibition was 63.3% (active).

Regarding `O=C(Nc1cccc(N=Cc2cc(Br)cc(Br)c2O)c1)c1ccco1`, the inhibition is 57% (active).

As to `Cn1cc(CC(=O)Nc2cccc(C#N)c2)c2ccccc21`, the inhibition is 34.1%.

Regarding `Cc1ccc(C(=O)NCc2ccco2)cc1S(=O)(=O)Nc1cccc(Cl)c1`, the inhibition is 38.6%.

Take `COC1=C(N)C(=O)c2nc(-c3nc(C(=O)O)c(C)c(-c4ccc(OC)c(OC)c4O)c3N)ccc2C1=O`: the inhibition is 29.4%.

In the case of `CCC(=O)Nc1cccc(-c2nc3ccccc3o2)c1`, the inhibition is 78.7% (active).

As for `COc1ccc(CCNCc2ccc(OCc3ccccc3)cc2)cc1`, the inhibition is 80.8% (active).

For the compound `CC1CN(C(=O)Nc2ccc3c(c2)OCO3)CC(C)O1` (stereo not given), the inhibition was 27.1%.

For `O=S(=O)(CC(CN1CCCC1)N1CCCC1)c1ccc2ccccc2c1` (stereo not given), the inhibition was 30.2%.

Turning to `Cc1ccc(Sc2nnc(Cc3ccccc3)c3ccccc23)cc1`, the inhibition is 48.1%.

Consider `CCc1cccc(CC)c1NC(=S)NCCc1c(C)[nH]c2ccccc12`, for which the inhibition was 50.6% (active).

Turning to `CC1CCCCN1C(=S)NCCc1ccccc1` (stereo not given), the inhibition is 59.1% (active).

In the case of `Oc1c(Cl)cc(Cl)c2c1NCCC2`, the inhibition was 64.7% (active).

For the compound `CCCCCCOc1ccc(OC(=O)c2ccncc2)cc1`, the inhibition was 14.7%.

Take `COc1ccc(OCCCC(=O)NCCc2ccccc2)cc1`: the inhibition was 51.9% (active).

Turning to `COc1ccc(C(=O)Nc2ccc(S(=O)(=O)Nc3nccc(C)n3)cc2)cc1OC`, the inhibition was 35.9%.

`COc1ccccc1NC(=O)CCN1CCN(Cc2ccccc2)CC1`: the inhibition was 45.7%.

Regarding `CCOC(=O)N1CCN(c2ccc(Cl)c(Cl)c2)CC1`, the inhibition is 68.9% (active).

Regarding `COc1ccccc1NS(=O)(=O)c1ccc(NC(=O)Cc2cccs2)cc1`, the inhibition was 33.9%.

In the case of `O=C(/C=C/c1ccccn1)c1ccc(Br)cc1O`, the inhibition was 85.5% (active).

`Cc1noc2ncc(C(=O)c3cc(F)ccc3O)cc12`: the inhibition was 27.6%.

Regarding `Cc1cccc(/C=C/C(=O)c2ccc(NC3=NCCCS3)cc2)c1`, the inhibition was 60.4% (active).

Take `CC(=O)Nc1ccc2nc(CN3CCC(CO)(CCc4ccccc4)CC3)ccc2c1`: the inhibition was 36.4%.

As to `CN1CCN(C2=C(Cl)C(=O)N(CCc3ccccc3)C2=O)CC1`, the inhibition is 47.1%.

Consider `O=C(CCSc1nc2cc(Cl)ccc2o1)N1CCOCC1`, for which the inhibition is 32.5%.

Take `COc1cc(C(=O)CCN2CCC(c3ccccc3)C2)cc(OC)c1OC` (stereo not given): the inhibition was 44.2%.

Regarding `O=C(NCCc1csc(-c2ccccc2)n1)c1ccc(Br)o1`, the inhibition was 62.4% (active).

As to `CCCc1ccc(-c2c(C)sc(N)c2C#N)cc1`, the inhibition is 51.2% (active).

On to `Cn1c(=O)c2c(nc(Sc3ncccn3)n2Cc2ccccc2Cl)n(C)c1=O`, for which the inhibition was 26.6%.

On to `O=C1CSC(=S)N1c1ccc(O)cc1`, for which the inhibition is 98.2% (active).

In the case of `O=C(Nc1cc(N2CCOCC2)ncn1)NC1(C(F)(F)F)Oc2ccc(Cl)cc2O1` (stereo not given), the inhibition is 36.8%.

Consider `CC(C)Oc1ccc(Cc2cnc(N)nc2N)cc1`, for which the inhibition was 48%.

With `CCN1CCN(c2cc3c(cc2F)c(=O)c(C(=O)O)cn3C2CC2)CC1`, the inhibition was 36.3%.

For the compound `O=C(CN(Cc1ccccc1)S(=O)(=O)c1ccc(S(=O)(=O)N2CCOCC2)cc1)Nc1ccccc1`, the inhibition was 36.3%.

As to `COC(=O)c1ccc(Oc2ccc(S(=O)(=O)N3CCCCC3)cc2N)cc1`, the inhibition is 97.8% (active).

As for `Cc1ccc(C(=O)Oc2ccc3c(c2)ncn3C)cc1`, the inhibition was 61.9% (active).

As to `COc1ccc(/C=C\c2onc(C)c2S(=O)(=O)N2CCC(C(=O)NCc3ccco3)CC2)cc1`, the inhibition was 42%.

Turning to `O=C(N/N=C/c1ccncc1)c1cc2ccccc2o1`, the inhibition was 41.4%.

On to `CCC(C)NCCOc1cccc(Br)c1` (stereo not given), for which the inhibition is 39.6%.

As to `O=C(CSC1=NS(=O)(=O)c2ccccc21)Nc1ccccc1`, the inhibition was 43.5%.

In the case of `C=CCn1c(=O)c2ccc(C(=O)NCc3ccccc3)cc2n(Cc2ccccc2Cl)c1=O`, the inhibition was 36.4%.

In the case of `CSc1cc(N2CCOCC2)nc(-c2ccccc2Cl)n1`, the inhibition is 74.1% (active).

On to `CNC(=O)c1nnsc1S(=O)c1ccc(Cl)cc1` (stereo not given), for which the inhibition was 78.5% (active).

Consider `O=C1Cc2ccccc2C(=O)N1OCc1ccc(Cl)cc1Cl`, for which the inhibition is 29.5%.

With `CC1=CC2=NC(=O)/C(=C\c3cccn3CCOc3cccc(C)c3)C(=N)N2O1`, the inhibition is 85.1% (active).

Regarding `FC(F)Oc1ccc(/C=N/c2c(-c3ccc(OC(F)F)cc3)nc3n2CCS3)cc1`, the inhibition is 47.1%.

With `O=c1c(O)c(-c2cccs2)oc2ccccc12`, the inhibition is 91% (active).

As for `O=C1c2ccccc2C(Nc2ccc(Cl)cn2)N1Cc1ccccc1` (stereo not given), the inhibition is 52.1% (active).

Take `O=C(CC1Sc2ncnn2C1=O)Nc1ccc(Br)cc1` (stereo not given): the inhibition is 33.6%.

As to `COc1ccccc1CN(Cc1nc2ccccc2c(=O)[nH]1)C(=O)Nc1ccccc1`, the inhibition was 46.4%.

Consider `Cc1cc(Cl)c(OCCCN2CCCCC2)c(Br)c1`, for which the inhibition is 24.1%.

For the compound `CC(C)(C)c1nnc(N/N=C/c2cc(Br)ccc2O)n(N)c1=O`, the inhibition is 86.8% (active).

For the compound `O=S(=O)(N1CCCCC1)N1CCN(c2ccc(F)cc2)CC1`, the inhibition is 45.9%.

On to `CC1=C/C(=N\OS(=O)(=O)c2ccccc2)C(C(C)C)=CC1=O`, for which the inhibition was 91.2% (active).

`CCOC(=O)C1CCCN(Cc2ccc(OCC)cc2)C1` (stereo not given): the inhibition is 30.4%.

On to `CCN1/C(=C/C=C/C=C/c2sc3ccccc3[n+]2CC)Sc2ccccc21`, for which the inhibition was 41%.

As to `Fc1ccc(N2CCN(Cc3cnc(Oc4ccc(Br)cc4)s3)CC2)cc1`, the inhibition is 14.7%.

For `N#Cc1cnn(-c2ncnc3sc4c(c23)CCCC4)c1N`, the inhibition is 37.2%.

`Clc1ccc2oc3c(Cl)ncnc3c2c1`: the inhibition is 29.9%.

`CCN(CC)CCN1C(=O)c2ccccc2NC1c1ccc(N(C)C)cc1` (stereo not given): the inhibition is 31.9%.

With `CCOC(=O)c1sc(=S)n(-c2ccc(OC)cc2)c1C`, the inhibition was 48.9%.

With `CCOC(=O)N1CCC(=NNS(=O)(=O)c2cccc([N+](=O)[O-])c2)CC1`, the inhibition is 31.6%.
